Data on 52 compounds can be found in PubChem BioAssay AID493036 (Sanford-Burnham Center for Chemical Genomics, 2011).

In all, about 330,000 compounds went through this assay and about 560 (0.17%) were called active. The sample holds actives, similar compounds and a random draw of the others, so the mix is not that of the screen.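 The calls were made as follows: active = activation at or above 40% of the spot to cytoplasm intensity ratio, with at least 20 cells analyzed; inconclusive = wells under 20 cells, flagged as cytotoxic or low count; inactive = the rest.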

The nature of assay [1]: agonists of human NTR1, primary screen, imaging, U2OS cells, beta-arrestin-GFP, high content (AID 493036).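 As to activation: 0% = DMSO without peptide and 100% = 100 nM NTR1 peptide.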 The following applies: NTR1-U2OS beta-arrestin-GFP spot imaging, agonist mode; measured here: cell count, cytotoxicity flag; at 20 µM.
In assay [2] the target is Neurotensin receptor type 1 (Homo sapiens) (UniProt P30989). The description is as above. The following applies: NTR1-U2OS beta-arrestin-GFP spot imaging, agonist mode; at 20 µM; stronger effect = higher value.
Chain of Neurotensin receptor type 1 (Homo sapiens) (P30989 whole entry, looked up): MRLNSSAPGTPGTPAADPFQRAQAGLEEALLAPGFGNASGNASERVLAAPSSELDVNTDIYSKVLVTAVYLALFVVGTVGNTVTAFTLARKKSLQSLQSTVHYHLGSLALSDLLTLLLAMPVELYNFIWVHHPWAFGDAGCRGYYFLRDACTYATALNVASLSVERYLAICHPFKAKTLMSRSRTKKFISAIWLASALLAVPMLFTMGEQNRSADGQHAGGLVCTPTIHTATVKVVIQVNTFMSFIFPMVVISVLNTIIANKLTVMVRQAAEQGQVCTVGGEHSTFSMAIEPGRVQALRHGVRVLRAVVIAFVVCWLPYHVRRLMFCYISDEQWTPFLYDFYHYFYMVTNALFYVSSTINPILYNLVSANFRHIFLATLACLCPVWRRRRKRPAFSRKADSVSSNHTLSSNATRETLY

For the compound `O=C(/C(=C/c1cccc(Cl)c1)c1nc2ccccc2[nH]1)c1ccccc1`, in assay [1], the cell count was 59 cells. Besides, the activation in assay [2] was 40.5% (active).

As to `CCCCOc1ccc(C(=O)NCC(=O)OCC(=O)c2c(N)n(C)c(=O)n(C)c2=O)cc1`, the cell count in assay [1] was 49 cells. For the same compound, the activation in assay [2] was -0.7% (inactive).

On to `CCOC(=O)/C(=N\Nc1ccccc1[N+](=O)[O-])c1csc(Nc2ccccc2)n1`, for which the cell count in assay [1] came out at 59 cells. Moreover, in assay [2], the activation is 12.7% (inactive).

As to `Cc1ccc(C(=O)N/C(=C\c2cn(S(=O)(=O)N(C)C)c3ccccc23)C(=O)N2CCCC2)cc1`, the cell count in assay [1] stood at 61 cells. For the same compound, in assay [2], the activation was 1.6% (inactive).

`COc1ccc(Cc2nnc(N/N=C/c3ccccc3O)[nH]c2=O)cc1OC` returned a cell count in assay [1] of 65 cells. For the same compound, in assay [2], the activation was 0% (inactive).

On to `CC(=O)Nc1cccc(OCC(=O)/C=C2\N(C)c3ccccc3C2(C)C)c1`, for which, in assay [1], the cell count stood at 29 cells. The activation in assay [2] was 0.8% (inactive).

`CCCCNc1c(-c2cccc(Sc3ccc(OC)cc3)c2)nc2ccccn12`: in assay [1], the cell count came out at 60 cells. Further, in assay [2], the activation was 42.5% (active).

For the compound `CC(=O)N1c2ccc(S(=O)(=O)N3CCC(C(=O)NC4CCCCC4C)CC3)cc2CC1C` (centres undefined), the cell count in assay [1] is 45 cells. The activation in assay [2] was 2.5% (inactive).

In the case of `Nc1c(-c2ccc(F)cc2)cnc2ncnn12`, the cell count in assay [1] was 91 cells. The activation in assay [2] is -0.2% (inactive).

In assay [1], `O=C(N/N=C/c1ccc(OC(=O)c2ccccc2Cl)cc1)c1ccc(O)cc1` yielded a cell count of 65 cells. Moreover, the activation in assay [2] was 40.7% (active).

As for `Cc1cccc(NC(=O)C2CCCN(C(=O)NCc3ccccc3)C2)c1C` (centres undefined), the cell count in assay [1] was 37 cells. Also, the activation in assay [2] was 0.3% (inactive).

For `CC1(C)CC(=O)C=C(N2CCOCC2)C1`, the cell count in assay [1] stood at 46 cells. The activation in assay [2] was 0.2% (inactive).

`Cc1ccc(NC(=O)COc2coc(CN3CCc4ccccc4C3)cc2=O)cc1Cl` yielded a cell count in assay [1] of 63 cells. In assay [2], the activation was 40.7% (active).

For the compound `Oc1ccc(-c2nnc(Nc3ccccc3)c3ccccc23)cc1`, the cell count in assay [1] stood at 62 cells. The activation in assay [2] was -0.2% (inactive).

With `Cc1cc(C)n(CCNS(=O)(=O)c2ccc(Cl)cc2)n1`, the cell count in assay [1] turned out to be 44 cells. Besides, the activation in assay [2] was 1.1% (inactive).

In the case of `Cc1ccccc1C(=O)N1CCC(C(=O)Oc2ccc(C#N)cc2)CC1`, in assay [1], the cell count amounted to 77 cells. Also, the activation in assay [2] is 0.9% (inactive).

In assay [1], `CC(=O)c1cnn(-c2cc(Oc3ccc(F)cc3)ncn2)c1C` gave a cell count of 34 cells. Also, the activation in assay [2] was -1.1% (inactive).

Consider `O=C(N/N=C/c1ccccn1)c1cccc(NC(=O)c2ccc(Cl)cc2)c1`, for which the cell count in assay [1] was 56 cells. In addition, the activation in assay [2] was 2.8% (inactive).

On to `CSc1ccc(CNCCN2CCOCC2)cc1`, for which, in assay [1], the cell count came to 55 cells. In assay [2], the activation is -2.1% (inactive).

`FC(F)(F)c1cccc(-c2nc(COc3ccc(Cl)cc3Cl)no2)c1` returned a cell count in assay [1] of 40 cells. Also, the activation in assay [2] was -2% (inactive).

On to `CC(C)(C)Nc1c(-c2cccs2)nc2ccccn12`, for which the cell count in assay [1] is 43 cells. For the same compound, the activation in assay [2] was 1.2% (inactive).

In assay [1], `Cn1c(C(=O)O)ccc1S(=O)(=O)N(Cc1ccccc1)Cc1ccccc1` yielded a cell count of 65 cells. Also, the activation in assay [2] is 0.5% (inactive).

Consider `Cc1ccc(N2C(=O)C(NC(=O)c3c(F)cccc3F)(C(F)(F)F)C3=C2CC(C)(C)CC3=O)cc1` (centres undefined), for which, in assay [1], the cell count came to 69 cells. Further, in assay [2], the activation was 4% (inactive).

Compound `COc1ccccc1CN(C)c1nnnn1-c1ccccc1` yielded a cell count in assay [1] of 50 cells. The activation in assay [2] was 1.1% (inactive).

`COCCNC(=S)N/N=C/c1c(C)[nH]c2ccccc12`: the cell count in assay [1] stood at 45 cells. For the same compound, the activation in assay [2] is 1.2% (inactive).

`CCOC(=O)Cn1c(=O)n(Cc2ccc(OC)cc2)c(=O)c2cccnc21` returned a cell count in assay [1] of 62 cells. Moreover, the activation in assay [2] was -0.6% (inactive).

In the case of `CC1=C(C(N)=O)C(c2ccc(Br)cc2)n2ncnc2N1` (centres undefined), the cell count in assay [1] was determined as 82 cells. Moreover, in assay [2], the activation was -1.6% (inactive).

In assay [1], `CCCCOc1ccc(N(CC(=O)NC(C)C)C(=O)CCC(=O)Nc2ccccn2)cc1` registered a cell count of 43 cells. In addition, the activation in assay [2] was -1.4% (inactive).

Turning to `O=C(Nc1ccc2c(c1)CCC2)c1ccc(Br)s1`, in assay [1], the cell count amounted to 65 cells. For the same compound, the activation in assay [2] was 4.4% (inactive).

Consider `COc1ccc(S(=O)(=O)N2CCCCC2)cc1NC(=O)COc1ccccc1`, for which, in assay [1], the cell count worked out at 55 cells. Also, the activation in assay [2] was 2.1% (inactive).

As to `CCCCCOC(=O)C1=C(C)Nc2nnnn2C1c1ccc(OC)c(OC)c1OC` (centres undefined), the cell count in assay [1] is 85 cells. Moreover, the activation in assay [2] was 0.9% (inactive).

In assay [1], `C=CCOc1ccc(/C=C2/C(=O)ON=C2C)cc1OCC` gave a cell count of 89 cells. Besides, in assay [2], the activation is 2.1% (inactive).

In assay [1], `CCCCCCSc1ccc(-c2nc3ccc(Cl)cn3c2NCc2ccccc2)cc1` showed a cell count of 65 cells. Besides, in assay [2], the activation is -1.8% (inactive).

In turn, `Fc1ccccc1/C=C1\CCCC2=C1Nc1ncnn1C2c1ccccc1F` (centres undefined) came in with a cell count in assay [1] of 72 cells. The activation in assay [2] is 58.7% (active).

Turning to `Cn1c(-c2ccc(C(=O)c3ccccc3)s2)nc2ccccc21`, in assay [1], the cell count was determined as 111 cells. Besides, the activation in assay [2] is -1.6% (inactive).

On to `FC(F)(F)Oc1ccc(-c2cn3cccnc3n2)cc1`, for which, in assay [1], the cell count was determined as 36 cells. In addition, the activation in assay [2] is 3.1% (inactive).

As to `COc1ccc(CNC(=O)CNC(=O)c2sc3ccccc3c2Cl)cc1OC`, in assay [1], the cell count was 47 cells. Moreover, the activation in assay [2] was 1.7% (inactive).

In the case of `Cc1cc(C)cc(NC(=O)COc2coc(CN3CCN(c4ccccc4)CC3)cc2=O)c1`, in assay [1], the cell count was determined as 47 cells. Also, in assay [2], the activation is 1.4% (inactive).

In assay [1], `CNC[C@H](CC1CCCCC1)NC[C@H](NCCC1CCCC1)[C@H](C)O` gave a cell count of 59 cells. For the same compound, in assay [2], the activation was 4.7% (inactive).

Turning to `COCC(C)OC(=O)c1c(N)n(CCCN2CCOCC2)c2nc3ccccc3nc12` (centres undefined), in assay [1], the cell count amounted to 68 cells. In addition, the activation in assay [2] is -1% (inactive).

Take `Cc1coc(C)c1C(=O)CC1(O)C(=O)N(C)c2ccc(Cl)cc21` (centres undefined): in assay [1], the cell count is 91 cells. Besides, the activation in assay [2] was -1% (inactive).

Take `O=C(NC(=S)NC1CCS(=O)(=O)C1)c1cccc([N+](=O)[O-])c1` (centres undefined): the cell count in assay [1] stood at 51 cells. Also, the activation in assay [2] is -0.4% (inactive).

`CCc1ccccc1NC(=O)/C(=C/c1ccccc1)c1ccccc1`: the cell count in assay [1] was 63 cells. The activation in assay [2] was 6.1% (inactive).

For the compound `C=CCNc1nc(N)c([N+](=O)[O-])c(NC2CCCCC2)n1`, in assay [1], the cell count worked out at 87 cells. In addition, in assay [2], the activation is 5.1% (inactive).

In assay [1], `O=C(O)C1CCN(C(=O)OCc2ccccc2)CC1` had a cell count of 88 cells. The activation in assay [2] is -0.7% (inactive).

Consider `Cc1ccc(S(=O)(=O)N2CCOCC2)cc1C(=O)OC1CCCCC1=O` (centres undefined), for which the cell count in assay [1] is 30 cells. For the same compound, in assay [2], the activation is 0.7% (inactive).

Regarding `O=C(N/N=C/c1ccc(Cl)cc1)c1nc2ccc([N+](=O)[O-])cc2c(=O)[nH]1`, the cell count in assay [1] was 101 cells. In assay [2], the activation is -0.7% (inactive).

The compound `CCC1(CC)C(=O)C2=C3C1[C@H](C(=O)OC)C=C(C(=O)OC)C[C@H]3[C@H]1C(=O)N(Cc3ccccc3)C(=O)[C@H]1[C@H]2C` (some centres undefined) gave a cell count in assay [1] of 56 cells. In assay [2], the activation was 4.6% (inactive).

`Cc1cccc(-n2c(=O)c3c(C)c(C)sc3n(CC(N)=O)c2=O)c1` registered a cell count in assay [1] of 70 cells. Moreover, in assay [2], the activation was 0.5% (inactive).

`CC(C)Oc1c(Br)cc(Br)cc1/C=N/NC(N)=S` displayed a cell count in assay [1] of 60 cells. In addition, the activation in assay [2] is 66.8% (active).

In assay [1], `Cc1cc2occ(CC(=O)NNC(=O)c3ccccc3F)c2cc1C` returned a cell count of 58 cells. Also, the activation in assay [2] is 0.7% (inactive).

For the compound `COc1cc(/C=C2/C(=O)ON=C2C)ccc1OCc1cccc(F)c1`, in assay [1], the cell count worked out at 41 cells. The activation in assay [2] is 5.9% (inactive).
